L3MBTL1 block – blocks human L3MBTL1 | Q9Y468 | AID 485360 | 230,000 compounds, 0.66% hits | AlphaScreen L3MBTL1–H3K9me1 peptide binding | Potency, µM (highest dose often 57.1 µM), without a hit: top-dose activity, negative = inhibition, hits mostly inhibitors; further: on the % scale 0 is the no-effect control and ±100 the full control effect; nearly all actives have a fitted effect of over 60% in size
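L3MBTL1 50 nM + b-AHA-H3(1-15)K9me1 75 nM, 30 min RT; compound added, 30 min RT; streptavidin donor/Ni-chelate acceptor beads 10 ug/mL each final, 30 min RT dark; AlphaScreen read.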
JMJD2A Tudor – blocks the human JMJD2A Tudor domain | O75164 | AID 504339 | Potency, µM (doses to about 114 µM), for inactives: top-dose activity change, negative = inhibition, most hits filed as inhibitors | 390,000 compounds, 4.4% hits | AlphaScreen JMJD2A-Tudor / H3K4me3 peptide binding; further: on the % scale 0 is the no-effect control and ±100 the full control effect; nearly all actives have a fitted effect of over 50% in size
GLS inh – inhibitors of human glutaminase (GLS); AID 624170; Potency, µM (series often up to 45.5 µM), inactives show at the highest dose activity change, negative = inhibition, hits mostly inhibitors; O94925; GLS enzymatic activity, qHTS titration; 410,000 compounds, 0.21% hits; further: on the % scale 0 is the no-effect control and ±100 the full control effect
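Glutamate formation by hKGA was monitored fluorometrically using coupled glutamate oxidase, HRP and Amplex Red. Substrate was added as 1 mM L-glutamine solution; incubation was 30 min at RT after an initial read.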
BAZ2B inh – BAZ2B (human) inhibition. Q9UIF8. Potency, µM (series often up to 114 µM), inactives show top-dose activity change, negative = inhibition, usual class: inhibitors. 360,000 compounds, 4.4% hits. AlphaScreen BAZ2B-H3K14Ac peptide displacement. AID 504333; further: on the % scale 0 is the no-effect control and ±100 the full control effect; nearly all actives have a fitted effect of over 60% in size
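Inhibition is scored as reduced AlphaScreen emission. The BAZ2B/b-H3(5-23)K14Ac complex (50 nM each) in PBS pH 7.4, 0.01% Tween-20 meets compound (up to 110 uM) for 30 min at RT before bead addition.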
HP1b chromo inh – inhibitors of HP1-beta chromodomain binding to methylated histone tails. AlphaScreen HP1-beta / biotin-H3K9me3 peptide binding. Potency, µM (series often up to 114 µM), for inactives: at the top dose activity change, negative = inhibition, actives largely listed as inhibitors. 390,000 compounds, 0.56% hits; further: nearly all actives have a fitted effect of over 70% in size
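Compound inhibition of the preformed complex between 50 nM HP1-beta and 50 nM biotinylated H3K9me3 peptide was read by AlphaScreen. Buffer was PBS pH 7.4 with 0.01% Tween-20. Incubations ran 30 min at room temperature, with 10 ug/mL donor/acceptor beads.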
G9a inh – inhibitors of human histone lysine methyltransferase G9a | Q96KQ7 | G9a H3K9 monomethylation, AlphaScreen, 2 h | Potency, µM (doses to about 102 µM), for the others: top-dose activity, negative = inhibition, hits mostly inhibitors | 350,000 compounds, 8.8% hits | AID 504332; further: on the % scale 0 is the no-effect control and ±100 the full control effect; nearly all actives have a fitted effect of over 75% in size
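Using a bead-based AlphaScreen, monomethylated H3K9 product from 2 h room-temperature reactions (G9a 20 nM, peptide 500 nM, SAM 20 uM) was detected with 0.5 ug/mL rabbit anti-H3K9me1 antibody.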
* marks the source's active call; other numbers are inactive results; ? = inconclusive; / = no result shown; [ ] = dose if it differs, or a comment. Hits are enriched below; roughly 10% of the tested compounds scored in any of these assays. The call rests on the fitted dose curve; in most records, active means well fitted curve in the direction sought with a large enough effect; inconclusive means small, poorly fitted or top-dose-only effect, or another doubt; inactive means no such curve, though single readings can be large; an effect the other way counts as inactive or inconclusive. Potency means the concentration at half of the fitted maximal effect.

SMILES | L3MBTL1 block | JMJD2A Tudor | GLS inh | BAZ2B inh | HP1b chromo inh | G9a inh
O=C(NN1C(=O)/C(=C/c2cccs2)SC1=S)c1cccnc1 | -6% | -23% | 1% | -31% | 20% | 50µM*
CC1S/C(=N/N=C/c2cccc([N+](=O)[O-])c2)NC1=O (stereo unspecified) | -27% | -36% | 14% | ? | 8% | 13µM*
CCC(CO)NC(=O)C(=O)Nc1c2c(nn1-c1ccc(F)cc1)CSC2 (stereo unspecified) | / | -4% | 5% | 0% | 4% | ?
COc1cccc(NC(=S)Nc2cccnc2)c1 | 8% | -11% | 15% | -1% | 7% | -17%[59 µM]
CCOC(=O)c1cnc2c(C)c(Cl)ccc2c1Nc1ccc(N2CCOCC2)cc1 | / | ? | 22% | 10µM* | -27% | 7.9µM*
Cc1nnc(N/N=C\c2ccc(-c3cccc(C(=O)O)c3)o2)n1N | ? | 25µM* | 17% | 79µM* | -9% | 40µM*
Nc1c(/C=C2/C=CC(=O)C(O)=C2)c(=O)nc2sc(CC(=O)N3CCCCC3)nn12 | / | ? | -9% | 10µM* | 53% | 10µM*
O=C1Cc2cc(S(=O)(=O)N3CCN(c4ccc(O)cc4)CC3)ccc2N1 | / | 126µM* | -1% | / | / | /
CN(C)CCOC(=O)CC12CC3CC(C1)CC(CC(=O)OCCN(C)C)(C3)C2 | -18% | -8% | 2% | -37% | 24% | -3%
COc1ccc2c(CNC3CCC(C)CC3)c(C(=O)O)n(Cc3ccc(F)cc3)c2c1 (stereo unspecified) | / | -7% | 9% | -10% | 25% | -9%[59 µM]
COc1ccc(/C=N/NC(=O)CN2CCSCC2)cc1C | -5% | 3.5µM* | 9% | 50µM* | ? | ?
C(=N\Nc1nc(-c2ccccc2)cs1)/c1cccs1 | -13% | -34% | 3% | ? | -24% | 14µM*
COCCNC(=O)c1c(-c2ccccc2)c(-c2ccccc2)nn(C)c1=O | / | -2% | 0% | 18% | 34% | ?
O=C(O)c1ncn(Cc2ccccc2)c1C(=O)O | -6% | 6.3µM* | -1% | 32µM* | 55% | 10µM*
Cc1c2cnn(-c3ccccc3)c(=O)c2c(C)n1CC(=O)NCc1ccccc1Br | / | 5% | -4% | 0% | 31% | 5%[59 µM]
COc1ccc(CSC2=C(C#N)C(=O)NC3(CCCCC3)S2)cc1 | / | / | 5% | / | / | /
Cc1ccccc1NC(=O)CSc1nn2c(=O)c(C)nnc2s1 | 13% | 89µM* | -5% | ? | 24% | 23%
O=C(CN1CCN(Cc2ccccc2)CC1)c1ccccc1 | / | -16% | -3% | -34% | 34% | 79µM*
COc1cccc(C(=O)NCCS(=O)(=O)N2CCC(C)CC2)c1 | 7% | -6% | 5% | 6% | 16% | 35µM*
Cc1ccc2c(c1)cc1c(=O)n(CC(=O)N3CCCCC3)nc(C)n12 | / | -13% | -11% | -7% | 22% | 6%[59 µM]
O=C(NCc1cccs1)C1CCN(S(=O)(=O)c2ccccc2F)CC1 | 5% | -1% | -12% | -6% | 41% | 79µM*
COc1cc(NS(=O)(=O)c2ccc(NC(=O)COc3cccc(C)c3)cc2)nc(OC)n1 | / | -14% | 0% | 1% | 4% | 25µM*
O=C(Cc1ccc(F)cc1)Nc1cccc2cccnc12 | 15% | 29% | 7% | 12% | 55% | 45%[59 µM]
O=C(NCc1ccc(F)cc1)c1c(O)nc2ccccn2c1=O | / | 8% | 2% | -2% | 46% | 14%[59 µM]
FC(F)(F)c1ccc(/C=N/n2c(COc3ccccc3)n[nH]c2=S)cc1 | / | ? | 6% | ? | -16% | -5%[2.33 µM]
SMILES | L3MBTL1 block | JMJD2A Tudor | GLS inh | BAZ2B inh | HP1b chromo inh | G9a inh
COc1ccccc1OCCCSc1nc(-c2ccc(C(C)(C)C)cc2)nc2cc(=O)[nH]n12 | / | 50µM* | -13% | ? | 2.2µM* | -2%[59 µM]
CCOCCn1c(N2CCCC2)nc2c1c(=O)[nH]c(=O)n2C | -3%[2.29 µM] | -6% | 6% | 56µM* | 18% | ?
COc1cc(C(=O)Nc2ccc3oc(-c4ccccc4)nc3c2)cc(OC)c1OC | / | -27% | -8% | -19% | 21% | ?
CCOC(=O)c1cccc(NC(=O)c2cnc3sc(N4CCOCC4)nn3c2=O)c1 | / | -14% | 0% | -2% | 32% | 0%[59 µM]
O=C(O)C1Nc2c(cccc2C(F)(F)F)C2C=CCC12 (stereo unspecified) | / | / | / | 40µM* | / | 2.5µM*
COc1c(C)cccc1C(=O)Nc1cccc2ccc(C)nc12 | / | 64% | 2% | 76% | 110% | 89%[59 µM]
C#CCOCCOCCOCCNc1nc(N2CCOCC2)nc(N2CCN(C(=O)[C@H](CCCCN)n3cc(CN)nn3)CC2)n1 | 11% | -28% | 1% | / | 7% | /
C=CCn1c(SCCN)nnc1-c1cccc(S(=O)(=O)N2CCOCC2)c1 | / | 14µM* | -1% | / | 22% | /
CCCCCCCCCCCCCCCCOCCOCCOCCOCCOCCOCCOCCOCCOCCOCCOCCOCCOCCOCCOCCOCCOCCOCCOCCOCCO | / | / | -4% | / | / | -5%[12.7 µM]
O=C1OCCN/C1=C\C(=O)c1ccc(Cl)cc1 | -2% | ? | 30% | -25% | -10% | 56µM*
CC(C)OC(=O)CN1C(=O)S/C(=C/c2ccc(N3CCCCC3)o2)C1=O | / | ? | 24% | ? | -14% | ?
CCCCCCCC/C=C\CCCCCCCC(=O)NCc1ccc(O)c(OC)c1 | / | / | 0% | / | / | 8%[59 µM]
CCC(C)NC(=O)C1CCN(C(=O)c2ccccc2)CC1 (stereo unspecified) | -2% | -12% | 1% | 6% | 13% | /
COc1ccccc1-c1sc2cc3c(cc2c1-c1ccc(OCCN2CCCCC2)cc1)OCO3 | -17% | 11µM* | 6% | / | -24% | /
Cc1ccc(OCC(=O)NCC2(N3CCOCC3)CCCCC2)cc1C | / | -24% | 1% | ? | 44% | -30%[59 µM]
Cc1cc(=O)oc2cc(OCC(=O)NCc3ccccn3)ccc12 | -17% | -11% | 9% | -7% | 13% | 30%
CC(=O)Nc1ccc(S(=O)(=O)N/N=C/c2ccc(C)o2)cc1 | / | -24% | -11% | ? | 1% | 45µM*
C=CCc1cccc2cc(C(=O)Nc3ccc(S(=O)(=O)Nc4nnc(CC)s4)cc3)c(=O)oc12 | 5% | 28µM* | -17% | 22µM* | 28µM* | ?
O=C(CN1C(=O)N/C(=C\c2ccccc2OCc2ccc(C(=O)O)cc2)C1=O)Nc1ccc(F)cc1 | / | -33% | 0% | 71µM* | ? | 24%
COC(=O)c1ccccc1NC(=O)CSc1nc(-c2ccccc2)cc(C(F)(F)F)n1 | / | 29% | 15% | 14% | 97% | 35%[59 µM]
CC(=O)c1ccc(-c2ccc(C(=O)NC3CCCCCC3)o2)cc1 | 0% | -5% | -2% | -22% | 27% | 50µM*

Screening data: PubChem BioAssay, National Center for Advancing Translational Sciences (NCATS)
